Assay outcomes from PubChem.
TWEAK-Fn14 inh – TWEAK-Fn14 signaling inhibition | TWEAK-stimulated Fn14 reporter cells, luciferase luminescence, 8 h | inhibition, % at 10 µM | 360,000 compounds, 2% hits | AID 1159606; in the data active = inhibition above about 50%
LMP1 NFkB inh – reduces LMP1-driven NF-kappaB luciferase signal | LMP1-induced NF-kappaB luciferase reporter cells, luminescence | inhibition, % at 12.5 µM | 350,000 compounds, 0.69% hits | AID 504558; in the data active = inhibition above about 41%
HSF1 activator – increases HSF-1 driven luciferase reporter signal. AID 504408. 300,000 compounds, 1.7% hits. NIH3T3-HGL HSF-1 luciferase reporter, MG132, 8 h; 100% = twice DMSO control signal. activation, % at 9 µM;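 active = mean replicate activation of at least 50% with a set share of replicates each reaching 50%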
HSF1 inhib – HSF1 inhibition. activity change, negative = inhibition, % at 7.5 µM (by protocol). NIH3T3-HGL HSE-luciferase, MG132-induced, luminescence 8 h; active compounds read low. 300,000 compounds, 0.77% hits;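 active = more than half of replicate wells show activity change below -50%, luminescence cut by over half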;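 note: luciferase reports HSF-1 transcriptional activity via heat shock element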
HSP90 inh – HSP90 refolding inhibition in rabbit reticulocyte lysate; inhibition, % at 5.6 µM; luciferase refolding luminescence, 3 h; 290,000 compounds, 0.91% hits; AID 1789;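 active = inhibition above the screen-wide mean plus 3 SD, computed separately per campaign, cut at about 16% in these data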;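 note: inhibitors lower the luminescence because luciferase stays unfolded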
TROY signal inh – inhibitors of TROY-dependent NF-kB signaling. Q293 LMP1-TROYcd NF-kB luciferase reporter, 4 h. inhibition, % at 10 µM. 360,000 compounds, 0.98% hits;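 active = compounds whose plate-normalised and pattern-corrected inhibition of the luciferase reporter signal at the single screening dose is 50% or more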
HSP90 confirm – HSP90 inhibition, confirmation assay; shares compounds with HSP90 inh; rabbit reticulocyte lysate, luciferase refolding luminescence, 3 h; inhibition, % at 5.9 µM; 2,300 compounds, 64% hits; in the data active = inhibition above about 18%
FLuc counter – counter-screen for HSP90 inhibitors: inhibitors of firefly luciferase; purified native firefly luciferase, luminescence; AID 1847; shares compounds with HSP90 inh; 2,300 compounds, 48% hits; inhibition, % at 5.9 µM;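 active = inhibition above the mean inhibition of all tested sample wells plus 3 SD, cut at about 10% in these data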
Target sequence (P08659 whole entry, looked up): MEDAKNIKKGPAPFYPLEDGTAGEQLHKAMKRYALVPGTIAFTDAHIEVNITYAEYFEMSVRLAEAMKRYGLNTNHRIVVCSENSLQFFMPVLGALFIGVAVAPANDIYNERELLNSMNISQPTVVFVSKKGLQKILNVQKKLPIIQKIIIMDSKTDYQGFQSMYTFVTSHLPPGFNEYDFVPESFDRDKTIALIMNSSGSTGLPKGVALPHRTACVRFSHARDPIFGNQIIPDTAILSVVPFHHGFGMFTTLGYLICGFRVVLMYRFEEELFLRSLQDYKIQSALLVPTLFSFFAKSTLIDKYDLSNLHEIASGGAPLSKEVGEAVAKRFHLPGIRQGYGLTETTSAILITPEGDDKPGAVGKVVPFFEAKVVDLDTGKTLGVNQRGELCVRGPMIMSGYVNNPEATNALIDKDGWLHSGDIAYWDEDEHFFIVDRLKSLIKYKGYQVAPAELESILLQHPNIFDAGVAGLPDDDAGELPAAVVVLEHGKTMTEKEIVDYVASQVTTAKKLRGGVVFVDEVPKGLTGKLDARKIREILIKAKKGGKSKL
Numbers stand for hits; - = inactive; ? = inconclusive; . = no result given. Most compounds without a hit are left out; they make up all but 4.7% or so of the library.

SMILES	TWEAK-Fn14 inh	LMP1 NFkB inh	HSF1 activator	HSF1 inhib	HSP90 inh	TROY signal inh	HSP90 confirm	FLuc counter
OCc1ccccc1-c1ccc2nncn2c1	-	.	.	.	.	-	.	.
Cc1ccc(CNC(=O)/C=C/[C@H]2O[C@@H](n3cc(C)c(=O)[nH]c3=O)C[C@@H]2O)o1	-	.	.	.	.	-	.	.
Oc1ccc(-c2cn3cc(C(F)(F)F)ccc3n2)cc1	-	-	-	-	17	-	49	40
Cc1ccc(S(=O)(=O)N2C[C@H]3[C@H]4C(=O)N(c5ccccc5)C(=O)[C@H]4C[C@H](OC(=O)NCc4ccccc4F)[C@@]3(O)C2)cc1	-	-	.	.	.	-	.	.
COc1ccccc1-c1cnc(C(O)c2ccc(F)c(F)c2)[nH]1 (stereo not given)	-	.	.	.	.	-	.	.
Cc1ccc(NC(=O)Cc2noc3ccccc23)cc1	-	-	-	-	-	-	.	.
CCCCN(C=O)c1c(CC)nc2c(OCc3ccc(S(C)(=O)=O)cc3)cccn12	-	.	.	.	.	-	.	.
CC1(C(=O)NCC(F)(F)F)CCN1C(=O)Cc1ccc(-c2ccccc2)cc1 (stereo not given)	-	.	.	.	.	-	.	.
COc1ccc2[nH]c3c(c(=O)c2c1)CCCC3	-	.	.	.	.	-	.	.
O=C(Nc1cccc(O)c1)c1cc(-c2ccccc2Cl)on1	77	-	-	-58	41	51	63	48
CCN(c1ccccc1)S(=O)(=O)c1ccc(Oc2ccccc2)c(N)c1	-	-	.	.	.	-	.	.
O=C1CC(c2ccc3c(c2)OCCO3)Oc2ccc([N+](=O)[O-])cc21 (stereo not given)	98	-	-	-	55	85	66	64
COC(=O)c1ccc(NC(=O)C(=O)c2cccn2C)cc1	-	-	61	-	26	-	59	42
O=C(Cn1c(NCCCO)nc2ccccc21)c1ccc(Cl)cc1	-	-	-	-	-	-	.	.
O=C(Nc1nnc(SCC(=O)N2CCCCC2)s1)c1ccc(F)cc1F	-	-	-	-	51.5	-	-	-
CC(C)(C)N=C1NN=C(c2ccc(Cl)cc2)CS1	65	-	-	?	20	62	22	22
Cn1nc(-c2ccc(Cl)cc2)nc2c(=O)n(C)c(=O)nc1-2	.	.	-	-95	95	.	97	90
CCCCCC(=O)Nc1cccc(C2=NOC3(C2)C[C@@H](C(N)=O)N(C(=O)Cc2ccc([N+](=O)[O-])cc2)C3)c1 (stereo not given in full)	-	-	-	-	.	-	.	.
CCOC(=O)/C(=N\Nc1ncnc2ccccc12)c1ccc(OC)cc1	-	-	-	-	18.1	-	23.1	-
COc1ccc(NC(=O)N2CCCC2C(=O)NCc2ccc(F)cc2)cc1 (stereo not given)	-	-	-	-	-	-	.	.
CCCc1ccc(-c2ccc(/C=C/C(=O)O)cc2)nc1	94	75	-	-	59	-	82	51
O=C(NCc1ccc(F)cc1)C1CCCN1C(=O)Nc1cccc(F)c1 (stereo not given)	-	-	-	-	24	-	-	-
O=C(O)c1cccc(Nc2ccnc(Nc3cccc(C(=O)O)c3)n2)c1	-	57.8	-	-54.5	37.4	-	39.5	58.0
Nc1nc(SCC(=O)Nc2ccc(C(F)(F)F)cc2)[nH]c(=O)c1NC(=O)c1ccc(F)c(F)c1	-	-	-	-	-	-	.	.
COc1cccc(C(=O)Nc2nc3ccccc3[nH]2)c1	87.1	?	-	-	27.2	-	66.8	56.2
SMILES	TWEAK-Fn14 inh	LMP1 NFkB inh	HSF1 activator	HSF1 inhib	HSP90 inh	TROY signal inh	HSP90 confirm	FLuc counter
Cc1ccc(S(=O)(=O)N(C)C[C@@H]2OCc3cnnn3CCCC(=O)N([C@@H](C)CO)C[C@@H]2C)cc1	-	-	.	.	.	-	.	.
COc1ccc(-n2c(C)cc(/C=N/Nc3nnc(C)n3N)c2C)cc1	-	-	-	-	75	-	-	-
Cc1cccc(-c2cnc(C(O)Cc3ccccc3)[nH]2)c1 (stereo not given)	-	.	.	.	.	-	.	.
Cc1cccc(CCNC(=O)COc2cc(=O)n(C)c3ccccc23)c1	-	-	-	-	-	-	.	.
CC(C)(C)C(=O)Cn1ncc(N2CCCC2)c(Br)c1=O	-	-	-	-	-	-	.	.
O=C(COC(=O)c1nsc(Cl)c1Cl)NC1CCCC1	-	-	-	-	23	-	-	-
COc1ccc(-c2cc3c(=O)n(CC(=O)NCCCN4CCC(Cc5ccccc5)CC4)ncn3n2)cc1	-	-	-	-	55	-	60	-
O=C(Nc1ccccn1)c1cc2ccccc2o1	96	46	-	-	69	70	80	78
COc1ccc(OC)c(NC(=O)Nc2nc(CN(C)C)cs2)c1	-	.	.	.	.	-	.	.
O=C(CSc1nc2ccccc2[nH]1)NCCc1ccc(Cl)cc1	-	-	-	-	25	-	-	-
C[C@H](CO)N1C[C@H](C)[C@H](CN(C)Cc2ccncc2)Oc2cc(-c3ccccc3F)ccc2S1(=O)=O	-	-	.	.	.	-	.	.
O=C(O)c1ccc(N/N=C/c2ccnc3ccccc23)cc1	-	-	-	-	-	-	.	.
COc1cccc(NC(=O)C2CCCN2C(=O)Nc2ccccc2)c1 (stereo not given)	-	-	-	-	-	-	.	.
COc1ccc(/C=N/n2c(-c3ccco3)nc3ccccc3c2=O)cc1	-	-	-	-	19.0	-	-	-
O=C(NCc1cccs1)c1ccccc1C(=O)NCc1cccs1	-	-	-	-	-	-	.	.
CCNC(=O)C1(C)CCN1C(=O)CCc1cccc(Cl)c1 (stereo not given)	-	.	.	.	.	-	.	.
Cc1ccc(-c2cc3c(nn2)-c2ccccc2C3=O)cc1	96	65	-	-	28	75	75	89
CC1(C(=O)NS(=O)(=O)c2ccccc2OC(F)(F)F)CCN1C(=O)Cc1ccccc1 (stereo not given)	-	.	.	.	.	-	.	.
COc1ccc(-c2cc3c(=O)n(CC(=O)NCCCN4CCN(Cc5ccccc5)CC4)ncn3n2)cc1	-	50	-	-	26	-	51	35
COc1ccc(C(=O)c2coc3ccc(O)c(CN4CCCCC4)c23)cc1	-	-	-	-	47.1	-	-	-
Fc1ccc(-c2nnc(NC3=NCCCCC3)o2)cc1	99	65	-	-	73	77	81	76
Cc1ccc(C)c(C(O)c2ncc(-c3cccc(F)c3)[nH]2)c1 (stereo not given)	-	.	.	.	.	-	.	.
COC(C(=O)N/N=C(\C)CC(=O)Nc1ccc(N(C)C)cc1)c1ccccc1 (stereo not given)	-	-	-	-	-	-	.	.
COc1cc(F)ccc1-c1csc(C(C)(NC(C)=O)c2ccccc2)n1 (stereo not given)	-	.	.	.	.	-	.	.
CC1(C)CC(=O)C2=C(C1)c1c(ccc3ccccc13)NC2c1ccc(C(=O)O)cc1 (stereo not given)	-	-	-	-	-	-	.	.
Cc1ncnc(N)c1CCCNc1ccccc1	-	-	.	.	.	-	.	.
CC1(C)CC2CC(C)(CN2C(=O)COc2cccc3ccccc23)C1 (stereo not given)	-	-	-	-	-	-	.	.
